# Assay results: paper PMC7862700, “An all-to-all approach to the identification of sequence-specific readers for epigenetic DNA modifications on cytosine”
# What was measured:
# Experiment in all cases: DAPPL (digital affinity profiling via proximity ligation, sequencing); 10 mM Tris-HCl pH 7.5, 50 mM NaCl, 1 mM DTT, 4% glycerol, room temperature, 30 min; GST-TFs on glutathione beads, 16-mer random dsDNA library, 0.1% formaldehyde crosslink after washing; high values mean tight binding
# FEV = target: T1, FEV (Homo sapiens, UniProt Q99581 1-238); conditions: protein: recombinant; tags: N-terminal GST; dsDNA, one strand shown
# T1 sequence: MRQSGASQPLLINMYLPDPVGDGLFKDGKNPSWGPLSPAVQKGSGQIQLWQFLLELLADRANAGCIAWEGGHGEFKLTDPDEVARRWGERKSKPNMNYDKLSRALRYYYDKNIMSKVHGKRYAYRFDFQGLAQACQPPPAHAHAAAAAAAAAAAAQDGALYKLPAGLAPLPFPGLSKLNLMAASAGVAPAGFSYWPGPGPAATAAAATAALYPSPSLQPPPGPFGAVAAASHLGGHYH
# In short: (§1)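 Binding signal is each hexamer's read frequency for a factor divided by its frequency in the tag-only sample. The factors were GST-fused human transcription factors from yeast, captured on glutathione beads, DNA-barcoded and pooled with that sample. Pools were incubated with 200 nmole of a random double-stranded 16-mer DNA library in Tris/NaCl/DTT/glycerol buffer at room temperature for 30 min, then washed, crosslinked with 0.1% formaldehyde, proximity-ligated with BsaI/T4 ligase (1 h, 37 °C), PCR-amplified and sequenced on an Illumina NextSeq500.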
# ETV5 = ETV5 (Homo sapiens, UniProt P41161 1-510); conditions: protein: recombinant; tags: N-terminal GST; dsDNA, one strand shown
# In short: as §1
# HSF1 = HSF1 (Homo sapiens, UniProt Q00613 1-529); conditions: protein: recombinant; tags: N-terminal GST; chain copies: 3; dsDNA, one strand shown
# In short: as §1
# SPIC = target: T2, SPIC (Homo sapiens, UniProt Q8N5J4 1-248); conditions: protein: recombinant; tags: N-terminal GST; dsDNA, one strand shown
# T2 sequence: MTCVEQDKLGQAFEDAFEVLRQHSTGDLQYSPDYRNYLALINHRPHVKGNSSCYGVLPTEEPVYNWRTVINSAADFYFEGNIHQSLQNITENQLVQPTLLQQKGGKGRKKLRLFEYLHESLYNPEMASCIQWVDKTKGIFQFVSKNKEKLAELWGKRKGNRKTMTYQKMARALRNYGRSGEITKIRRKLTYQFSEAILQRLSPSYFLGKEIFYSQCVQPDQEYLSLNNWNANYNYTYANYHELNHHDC
# In short: as §1
# ELF4 = ELF4 (Homo sapiens, UniProt Q99607 1-663); conditions: protein: recombinant; tags: N-terminal GST; dsDNA, one strand shown
# In short: as §1
# ELK4 = target: T3, ELK4 (Homo sapiens, UniProt P28324-2 1-405); conditions: protein: recombinant; tags: N-terminal GST; dsDNA, one strand shown
# T3 sequence: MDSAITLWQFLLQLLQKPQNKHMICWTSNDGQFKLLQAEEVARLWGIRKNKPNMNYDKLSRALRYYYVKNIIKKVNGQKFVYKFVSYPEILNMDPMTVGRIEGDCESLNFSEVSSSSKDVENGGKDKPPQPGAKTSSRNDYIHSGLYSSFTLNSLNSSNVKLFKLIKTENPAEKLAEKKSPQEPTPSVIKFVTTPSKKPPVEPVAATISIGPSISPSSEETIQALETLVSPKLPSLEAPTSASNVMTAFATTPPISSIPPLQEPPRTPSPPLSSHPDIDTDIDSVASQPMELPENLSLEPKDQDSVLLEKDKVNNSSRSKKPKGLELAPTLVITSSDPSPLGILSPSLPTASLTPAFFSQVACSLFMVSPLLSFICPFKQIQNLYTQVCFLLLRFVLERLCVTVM
# In short: as §1
# ETV2 = target: T4, ETV2 (Homo sapiens, UniProt O00321 1-342); conditions: protein: recombinant; tags: N-terminal GST; dsDNA, one strand shown
# T4 sequence: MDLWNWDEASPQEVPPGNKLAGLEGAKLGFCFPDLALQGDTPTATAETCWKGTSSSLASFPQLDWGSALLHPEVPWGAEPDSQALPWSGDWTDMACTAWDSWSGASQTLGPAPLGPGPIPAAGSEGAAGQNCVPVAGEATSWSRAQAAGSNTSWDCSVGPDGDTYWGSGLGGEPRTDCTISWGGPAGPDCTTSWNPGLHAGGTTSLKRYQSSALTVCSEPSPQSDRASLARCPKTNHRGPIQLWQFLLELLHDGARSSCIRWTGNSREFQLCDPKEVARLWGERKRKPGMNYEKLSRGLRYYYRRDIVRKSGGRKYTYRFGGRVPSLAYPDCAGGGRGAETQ
# In short: as §1
# ELF3 = target: T5, ELF3 (Homo sapiens, UniProt P78545 1-371); conditions: protein: recombinant; tags: N-terminal GST; dsDNA, one strand shown
# T5 sequence: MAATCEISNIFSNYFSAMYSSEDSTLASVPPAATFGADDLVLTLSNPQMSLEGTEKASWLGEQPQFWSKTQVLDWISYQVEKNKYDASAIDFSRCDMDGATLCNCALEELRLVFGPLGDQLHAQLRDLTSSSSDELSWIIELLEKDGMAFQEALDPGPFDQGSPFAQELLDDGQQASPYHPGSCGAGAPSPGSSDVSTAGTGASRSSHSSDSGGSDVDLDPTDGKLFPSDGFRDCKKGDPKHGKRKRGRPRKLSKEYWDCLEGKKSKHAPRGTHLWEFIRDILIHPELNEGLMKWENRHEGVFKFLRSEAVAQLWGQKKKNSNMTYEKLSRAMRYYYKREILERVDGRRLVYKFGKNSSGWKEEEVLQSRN
# In short: as §1
# CRX = CRX (Homo sapiens, UniProt O43186 1-299); conditions: protein: recombinant; tags: N-terminal GST; dsDNA, one strand shown
# In short: as §1
# ETV1 = ETV1 (Homo sapiens, UniProt P50549 1-477); conditions: protein: recombinant; tags: N-terminal GST; dsDNA, one strand shown
# In short: as §1
# ERF = target: T6, ERF (Homo sapiens, UniProt P50548 1-548); conditions: protein: recombinant; tags: N-terminal GST; dsDNA, one strand shown
# T6 sequence: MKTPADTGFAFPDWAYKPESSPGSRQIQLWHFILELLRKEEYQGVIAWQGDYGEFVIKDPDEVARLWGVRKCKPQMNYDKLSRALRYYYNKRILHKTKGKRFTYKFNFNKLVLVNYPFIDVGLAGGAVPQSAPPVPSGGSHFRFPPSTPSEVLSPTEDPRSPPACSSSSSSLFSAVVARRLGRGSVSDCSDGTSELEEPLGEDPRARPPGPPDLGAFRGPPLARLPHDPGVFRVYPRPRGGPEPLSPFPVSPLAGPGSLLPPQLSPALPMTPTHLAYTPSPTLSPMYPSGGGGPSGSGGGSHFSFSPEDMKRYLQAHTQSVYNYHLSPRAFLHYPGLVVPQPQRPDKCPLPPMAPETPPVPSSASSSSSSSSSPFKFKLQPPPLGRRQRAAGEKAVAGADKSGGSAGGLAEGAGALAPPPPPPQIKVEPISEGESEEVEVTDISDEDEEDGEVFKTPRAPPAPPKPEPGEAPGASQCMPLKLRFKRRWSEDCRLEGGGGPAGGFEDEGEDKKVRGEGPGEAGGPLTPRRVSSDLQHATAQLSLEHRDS
# In short: as §1
# ETV3L = target: T7, ETV3L (Homo sapiens, UniProt Q6ZN32 1-361); conditions: protein: recombinant; tags: N-terminal GST; dsDNA, one strand shown
# T7 sequence: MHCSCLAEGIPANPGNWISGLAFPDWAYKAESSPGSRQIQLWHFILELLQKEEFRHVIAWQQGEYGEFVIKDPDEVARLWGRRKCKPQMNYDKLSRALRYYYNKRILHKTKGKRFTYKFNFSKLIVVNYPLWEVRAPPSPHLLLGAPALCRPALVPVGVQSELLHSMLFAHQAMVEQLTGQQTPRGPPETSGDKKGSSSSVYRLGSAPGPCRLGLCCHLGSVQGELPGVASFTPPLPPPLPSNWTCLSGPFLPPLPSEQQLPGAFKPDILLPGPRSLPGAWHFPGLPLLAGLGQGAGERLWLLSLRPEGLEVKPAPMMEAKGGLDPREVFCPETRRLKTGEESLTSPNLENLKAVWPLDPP
# In short: as §1
# ETS2 = target: T8, ETS2 (Homo sapiens, UniProt P15036 1-469); conditions: protein: recombinant; tags: N-terminal GST; dsDNA, one strand shown
# T8 sequence: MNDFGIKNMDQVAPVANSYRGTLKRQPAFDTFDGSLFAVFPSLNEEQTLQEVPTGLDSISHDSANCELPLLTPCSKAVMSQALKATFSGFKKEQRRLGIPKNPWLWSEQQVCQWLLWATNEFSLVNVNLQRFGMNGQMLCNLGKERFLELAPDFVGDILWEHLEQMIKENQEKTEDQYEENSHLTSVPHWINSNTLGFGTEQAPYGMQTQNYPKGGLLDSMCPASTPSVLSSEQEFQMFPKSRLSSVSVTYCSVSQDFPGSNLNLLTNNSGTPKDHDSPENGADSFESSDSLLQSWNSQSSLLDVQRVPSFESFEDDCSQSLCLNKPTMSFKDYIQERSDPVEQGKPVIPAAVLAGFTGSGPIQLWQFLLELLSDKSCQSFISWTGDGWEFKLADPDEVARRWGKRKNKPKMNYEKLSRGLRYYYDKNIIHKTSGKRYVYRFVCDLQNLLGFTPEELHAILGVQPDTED
# In short: as §1
# SPDEF = target: T9, SPDEF (Homo sapiens, UniProt O95238 1-335); conditions: protein: recombinant; tags: N-terminal GST; dsDNA, one strand shown
# T9 sequence: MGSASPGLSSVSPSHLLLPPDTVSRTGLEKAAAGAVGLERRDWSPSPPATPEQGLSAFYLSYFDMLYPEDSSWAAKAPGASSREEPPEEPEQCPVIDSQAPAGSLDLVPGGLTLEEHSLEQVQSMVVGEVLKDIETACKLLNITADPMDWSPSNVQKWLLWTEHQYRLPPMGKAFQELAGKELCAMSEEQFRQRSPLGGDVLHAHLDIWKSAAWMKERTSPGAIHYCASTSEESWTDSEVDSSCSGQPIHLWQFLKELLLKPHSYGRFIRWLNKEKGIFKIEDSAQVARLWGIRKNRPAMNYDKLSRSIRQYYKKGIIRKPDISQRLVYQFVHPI
# In short: as §1
# ETV7 = target: T10, ETV7 (Homo sapiens, UniProt Q9Y603 1-341); conditions: protein: recombinant; tags: N-terminal GST; dsDNA, one strand shown
# T10 sequence: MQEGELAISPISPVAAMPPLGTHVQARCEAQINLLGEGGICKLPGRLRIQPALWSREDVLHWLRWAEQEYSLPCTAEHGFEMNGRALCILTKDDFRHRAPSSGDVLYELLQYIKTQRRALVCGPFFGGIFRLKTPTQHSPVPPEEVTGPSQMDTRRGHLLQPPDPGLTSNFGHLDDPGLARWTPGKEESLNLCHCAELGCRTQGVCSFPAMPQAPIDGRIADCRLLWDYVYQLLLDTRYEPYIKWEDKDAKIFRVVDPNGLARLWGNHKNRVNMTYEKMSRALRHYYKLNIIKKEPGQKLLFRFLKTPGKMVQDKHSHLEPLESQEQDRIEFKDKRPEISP
# In short: as §1
# ELF5 = target: T11, ELF5 (Homo sapiens, UniProt Q9UKW6-2 1-255); conditions: protein: recombinant; tags: N-terminal GST; dsDNA, one strand shown
# T11 sequence: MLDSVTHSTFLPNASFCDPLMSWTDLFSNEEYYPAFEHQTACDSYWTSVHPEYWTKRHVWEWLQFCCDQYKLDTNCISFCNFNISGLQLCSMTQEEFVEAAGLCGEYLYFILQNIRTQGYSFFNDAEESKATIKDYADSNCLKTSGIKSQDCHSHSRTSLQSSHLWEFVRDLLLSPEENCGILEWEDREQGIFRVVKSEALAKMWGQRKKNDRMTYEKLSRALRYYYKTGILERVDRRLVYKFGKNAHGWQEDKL
# In short: as §1
# ETV3 = target: T12, ETV3 (Homo sapiens, UniProt P41162-2 1-143); conditions: protein: recombinant; tags: N-terminal GST; dsDNA, one strand shown
# T12 sequence: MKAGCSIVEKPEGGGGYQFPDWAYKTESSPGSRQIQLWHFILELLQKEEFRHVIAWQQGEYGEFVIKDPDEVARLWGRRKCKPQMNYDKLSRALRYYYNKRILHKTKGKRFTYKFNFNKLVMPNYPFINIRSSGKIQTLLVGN
# In short: as §1
# ETV6 = ETV6 (Homo sapiens, UniProt P41212 1-452); conditions: protein: recombinant; tags: N-terminal GST; dsDNA, one strand shown
# In short: as §1
# Sequence of CRX (O43186 whole entry): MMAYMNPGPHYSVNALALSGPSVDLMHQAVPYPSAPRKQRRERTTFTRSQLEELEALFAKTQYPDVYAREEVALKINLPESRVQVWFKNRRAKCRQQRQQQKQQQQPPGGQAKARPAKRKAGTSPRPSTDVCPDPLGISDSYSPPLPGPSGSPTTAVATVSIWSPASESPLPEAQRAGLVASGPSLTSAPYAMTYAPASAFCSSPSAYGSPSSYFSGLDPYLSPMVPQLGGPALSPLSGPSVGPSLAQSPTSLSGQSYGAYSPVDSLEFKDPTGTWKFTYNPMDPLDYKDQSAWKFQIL
# Sequence of ETV6 (P41212 whole entry): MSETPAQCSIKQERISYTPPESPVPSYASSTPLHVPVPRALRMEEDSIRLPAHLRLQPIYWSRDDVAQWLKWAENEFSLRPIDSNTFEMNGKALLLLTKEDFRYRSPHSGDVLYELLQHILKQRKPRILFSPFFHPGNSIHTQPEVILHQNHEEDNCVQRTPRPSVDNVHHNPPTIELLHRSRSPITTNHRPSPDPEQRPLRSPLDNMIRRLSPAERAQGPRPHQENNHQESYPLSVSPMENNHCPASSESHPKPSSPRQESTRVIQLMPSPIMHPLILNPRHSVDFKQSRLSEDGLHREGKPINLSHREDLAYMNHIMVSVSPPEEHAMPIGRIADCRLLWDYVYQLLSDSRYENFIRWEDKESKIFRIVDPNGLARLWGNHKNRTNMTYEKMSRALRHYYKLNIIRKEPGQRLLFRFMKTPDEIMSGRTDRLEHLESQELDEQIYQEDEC
# Sequence of ETV5 (P41161 whole entry): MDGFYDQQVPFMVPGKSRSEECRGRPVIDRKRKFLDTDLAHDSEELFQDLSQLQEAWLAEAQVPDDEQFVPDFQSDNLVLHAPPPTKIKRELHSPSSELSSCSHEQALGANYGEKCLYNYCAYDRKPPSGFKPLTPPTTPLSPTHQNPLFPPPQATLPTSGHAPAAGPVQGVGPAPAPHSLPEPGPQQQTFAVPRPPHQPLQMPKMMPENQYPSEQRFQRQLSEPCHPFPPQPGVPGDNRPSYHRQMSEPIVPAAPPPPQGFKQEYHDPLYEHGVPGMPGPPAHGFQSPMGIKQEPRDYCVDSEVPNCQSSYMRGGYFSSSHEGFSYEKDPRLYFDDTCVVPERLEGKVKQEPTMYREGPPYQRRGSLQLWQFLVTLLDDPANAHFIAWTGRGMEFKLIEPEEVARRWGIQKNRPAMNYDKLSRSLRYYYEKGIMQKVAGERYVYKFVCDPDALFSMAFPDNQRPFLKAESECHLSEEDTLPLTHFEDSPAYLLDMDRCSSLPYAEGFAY
# Sequence of ETV1 (P50549 whole entry): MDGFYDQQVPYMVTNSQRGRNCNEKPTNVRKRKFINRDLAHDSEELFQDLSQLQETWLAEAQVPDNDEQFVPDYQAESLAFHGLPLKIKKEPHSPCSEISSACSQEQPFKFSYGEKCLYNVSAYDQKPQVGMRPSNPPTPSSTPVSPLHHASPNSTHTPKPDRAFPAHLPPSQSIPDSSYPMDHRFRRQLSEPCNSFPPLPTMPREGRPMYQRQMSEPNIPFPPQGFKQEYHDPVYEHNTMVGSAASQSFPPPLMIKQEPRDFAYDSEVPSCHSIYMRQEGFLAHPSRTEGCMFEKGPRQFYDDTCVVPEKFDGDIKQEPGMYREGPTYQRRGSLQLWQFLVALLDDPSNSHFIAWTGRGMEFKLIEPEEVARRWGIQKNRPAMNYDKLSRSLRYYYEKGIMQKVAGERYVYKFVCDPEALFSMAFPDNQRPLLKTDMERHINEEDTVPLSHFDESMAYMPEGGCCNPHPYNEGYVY
# Sequence of HSF1 (Q00613 whole entry): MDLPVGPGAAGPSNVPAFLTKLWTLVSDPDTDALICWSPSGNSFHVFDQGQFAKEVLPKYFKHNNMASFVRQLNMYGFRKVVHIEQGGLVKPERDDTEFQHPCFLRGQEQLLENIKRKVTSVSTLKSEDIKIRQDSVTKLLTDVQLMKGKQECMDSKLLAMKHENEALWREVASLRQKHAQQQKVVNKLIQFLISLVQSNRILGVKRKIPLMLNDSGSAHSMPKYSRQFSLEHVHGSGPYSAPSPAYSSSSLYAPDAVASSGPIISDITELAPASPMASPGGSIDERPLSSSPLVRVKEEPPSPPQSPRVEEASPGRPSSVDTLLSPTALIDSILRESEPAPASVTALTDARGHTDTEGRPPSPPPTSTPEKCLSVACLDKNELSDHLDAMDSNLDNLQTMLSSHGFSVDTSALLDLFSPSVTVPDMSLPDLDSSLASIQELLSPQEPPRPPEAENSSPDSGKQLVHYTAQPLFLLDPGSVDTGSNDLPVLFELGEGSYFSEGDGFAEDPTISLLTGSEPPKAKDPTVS
# Sequence of ELF4 (Q99607 whole entry): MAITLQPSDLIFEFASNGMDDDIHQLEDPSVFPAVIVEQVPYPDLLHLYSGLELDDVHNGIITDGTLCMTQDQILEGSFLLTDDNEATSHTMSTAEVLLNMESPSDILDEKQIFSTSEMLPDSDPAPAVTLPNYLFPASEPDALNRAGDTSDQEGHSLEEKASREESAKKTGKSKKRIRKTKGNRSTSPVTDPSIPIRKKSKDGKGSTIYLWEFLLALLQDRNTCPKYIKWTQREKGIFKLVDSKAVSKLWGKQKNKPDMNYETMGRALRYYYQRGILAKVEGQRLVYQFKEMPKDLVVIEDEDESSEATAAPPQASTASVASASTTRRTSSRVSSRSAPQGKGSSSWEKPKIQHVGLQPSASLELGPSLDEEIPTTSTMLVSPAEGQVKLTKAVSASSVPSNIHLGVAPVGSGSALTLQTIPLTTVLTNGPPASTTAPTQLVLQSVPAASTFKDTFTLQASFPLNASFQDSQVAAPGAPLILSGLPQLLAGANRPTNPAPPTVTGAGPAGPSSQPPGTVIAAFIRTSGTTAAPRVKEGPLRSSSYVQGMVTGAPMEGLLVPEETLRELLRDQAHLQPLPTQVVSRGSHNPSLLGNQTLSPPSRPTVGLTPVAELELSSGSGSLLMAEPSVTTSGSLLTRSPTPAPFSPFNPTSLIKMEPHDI
sequence,measurement,setting,value
CCCGGA,binding signal,FEV,"2.77 fold enrichment (6-mer frequency, TF over GST control)"
same,binding signal,ETV5,"3.14 fold enrichment (6-mer frequency, TF over GST control)"
same,binding signal,HSF1,"1.14 fold enrichment (6-mer frequency, TF over GST control)"
same,binding signal,SPIC,"2.52 fold enrichment (6-mer frequency, TF over GST control)"
same,binding signal,ELF4,"2.6 fold enrichment (6-mer frequency, TF over GST control)"
same,binding signal,ELK4,"2.16 fold enrichment (6-mer frequency, TF over GST control)"
same,binding signal,ETV2,"2.55 fold enrichment (6-mer frequency, TF over GST control)"
same,binding signal,ELF3,"2.88 fold enrichment (6-mer frequency, TF over GST control)"
same,binding signal,CRX,"1.03 fold enrichment (6-mer frequency, TF over GST control)"
same,binding signal,ETV1,"2.98 fold enrichment (6-mer frequency, TF over GST control)"
same,binding signal,ERF,"2.32 fold enrichment (6-mer frequency, TF over GST control)"
same,binding signal,ETV3L,"2.8 fold enrichment (6-mer frequency, TF over GST control)"
same,binding signal,ETS2,"2.98 fold enrichment (6-mer frequency, TF over GST control)"
same,binding signal,SPDEF,"3.97 fold enrichment (6-mer frequency, TF over GST control)"
same,binding signal,ETV7,"2.48 fold enrichment (6-mer frequency, TF over GST control)"
same,binding signal,ELF5,"3.77 fold enrichment (6-mer frequency, TF over GST control)"
same,binding signal,ETV3,"3.23 fold enrichment (6-mer frequency, TF over GST control)"
same,binding signal,ETV6,"2.89 fold enrichment (6-mer frequency, TF over GST control)"
